Assay outcomes from PubChem BioAssay.
SF-1 inh: inhibitors of human SF-1, primary screen, cell-based, CHO-K1, Gal4-SF-1 LBD, luciferase luminescence; inhibition, % at 10 µM; Steroidogenic factor 1 (Homo sapiens), Q13285; CHO-K1 Gal4-SF-1 LBD luciferase reporter; 0.55% of 65,000 active;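 active = inhibition above the mean inhibition of all tested compounds plus 3 SD, cut at about 48% in these data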;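 also: 0% = SF-1 transfected cells with DMSO and 100% = mock-transfected cells lacking SF-1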
Target sequence (Q13285 whole entry, looked up, the tested form may be a part): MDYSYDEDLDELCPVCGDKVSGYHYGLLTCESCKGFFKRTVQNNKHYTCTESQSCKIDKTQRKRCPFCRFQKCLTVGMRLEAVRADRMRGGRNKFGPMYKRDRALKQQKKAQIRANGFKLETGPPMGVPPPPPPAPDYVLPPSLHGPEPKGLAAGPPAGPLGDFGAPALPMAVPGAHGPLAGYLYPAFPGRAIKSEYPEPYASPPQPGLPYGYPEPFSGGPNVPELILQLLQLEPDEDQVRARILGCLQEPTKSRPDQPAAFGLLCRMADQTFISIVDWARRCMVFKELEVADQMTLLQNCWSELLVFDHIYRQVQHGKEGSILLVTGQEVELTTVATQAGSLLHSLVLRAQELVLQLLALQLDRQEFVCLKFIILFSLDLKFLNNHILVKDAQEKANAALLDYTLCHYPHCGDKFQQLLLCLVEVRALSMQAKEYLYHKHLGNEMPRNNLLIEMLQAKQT
Numbers without * were called inactive. Many of the other results were omitted from the sample, so hits are more common in it than they were.

SMILES | SF-1 inh
O=S(=O)(Nc1cccc(C(F)(F)F)c1)c1cccnc1 | 5
CC(=O)c1cccc(NC(=O)CN(c2ccc(C)cc2)S(=O)(=O)c2cccc3nonc23)c1 | 9
COc1cccc(C(=O)N2CCN=C2SCc2cccnc2)c1OC | -1
CCc1ccc2nc(NC(=O)c3cc(C)on3)sc2c1 | -117
COc1cccc(CNC(=O)c2nnn(CC(=O)Nc3ccc(C)c(C)c3)c2N)c1 | 56*
CCOC(=O)c1c(C)n(CC(O)c2ccccc2)c2ccc(O)cc12 (configuration not stated) | 7
CN(C)C(=O)CCc1nc(-c2ccc(C(C)(C)C)cc2)no1 | 83*
Cc1nc2ccc(NC(=O)Cc3cccs3)cc2s1 | -80
CC1CCN(C(=O)C2Cc3ccccc3CN2S(=O)(=O)c2ccc(F)cc2)CC1 (configuration not stated) | -6
CN(C)S(=O)(=O)c1ccc(C(=O)N2CCC(c3nc4ccccc4o3)CC2)cc1 | -6
Cc1nc(-c2ccccc2)sc1C(N)=O | 3
COc1cccc(-c2cc(C(=O)NCCN3CCOCC3)no2)c1 | 1
COc1cccc(-c2nc(-c3ccccn3)no2)c1OC | -50
COc1cccc2c1C(=O)c1c(O)c3c(c(O)c1C2=O)C[C@@](O)(C(=O)CO)C[C@@H]3O[C@H]1C[C@H](N)[C@H](O)[C@H](C)O1 | 80*
Cc1cc(F)ccc1S(=O)(=O)Nc1ccccc1C(=O)Nc1ccc2[nH]c(=O)[nH]c2c1 | 9
O=C(OCC(=O)N1CCCCCC1)c1cccs1 | -55
COc1cc(NS(=O)(=O)c2ccc(C)cc2)c2ncccc2c1 | 94*
Cc1onc(-c2c(F)cccc2Cl)c1C(=O)NCc1ccccn1 | -1
COc1ccc(OC)c(N(CC(=O)N2CCN(c3cc(Cl)ccc3C)CC2)S(C)(=O)=O)c1 | 12
CCOC(=O)c1ncn2c1C(=O)OC2(C)C | -8
Cc1ccc(N(C=NC#N)CC(=O)N2CCN(c3ccccc3)CC2)cc1 | 3
CC(C)(C)n1ncc2c(=O)n(CC(=O)NCc3ccccc3Cl)cnc21 | -74
Cc1nnc(N2CCOCC2)c2ccccc12 | -2
CCCc1nc(-c2ccc(-c3ccc(F)cc3)cc2)no1 | -53
COc1ccc(-c2c(C)n([O-])c3c([n+]2=O)CCC3)cc1OC | -4
SMILES | SF-1 inh
Cn1nc(C(C)(C)C)cc1C(=O)NCc1ccc(N2CCCC2=O)cc1 | 69*
O=C(Nc1ccc(F)c(F)c1)c1ccc2c(c1)OCO2 | -66
Cc1c(C(=O)NCc2ccco2)sc2nc(-c3ccccc3)cn12 | -52
CC[C@H]1OC(=O)C[C@@H](O)[C@H](C)[C@@H](O[C@@H]2O[C@H](C)C[C@H](N(C)C)[C@H]2O)[C@@H](CC=O)C[C@@H](C)C(=O)C=C[C@]2(C)O[C@H]2[C@@H]1C | 9
CCOC(=O)c1c(C)[nH]c(C)c1C(=O)COC(=O)CCOc1ccccc1OC | -2
COc1ccc(N2C(=O)C3CCCN3C2c2ccc(C)cc2)cc1Cl (configuration not stated) | -4
CC(=O)c1c(C(C)=O)c(C)n(-c2nc(-c3ccccc3)c(C)s2)c1C | 16
COCCN(CC(=O)NCc1ccccc1)C(=O)CCC(=O)Nc1nccs1 | -15
COc1ccc(CCNc2nc(C)nc3c2oc2ccccc23)cc1OC | 58*
COC(=O)c1sccc1NC(=O)CN1CCN(c2ccc(F)cc2)CC1 | -9
CC(C)CN(C(=O)c1ccc(=O)n(C)n1)c1nc2ccccc2s1 | -23
CCC(C)NS(=O)(=O)c1ccc(NC(=O)c2c(-c3ccccc3)noc2C)cc1 (configuration not stated) | -11
COc1ccc2[nH]c3nc(SC(C)C)nnc3c2c1 | 63*
O=C(NCCN1CCOCC1)C1CCC(=O)N1C1CCCCC1 (configuration not stated) | 11
CCN(CC)c1ccc(NC(=O)c2ccccc2F)cc1 | -74
O=C(NCc1ccco1)C1CCC(CNS(=O)(=O)c2cccc3cccnc23)CC1 (configuration not stated) | -6
Cc1cnc(NC(=O)CSc2nnc(COc3c(C)cccc3C)o2)s1 | 1
Nc1cccc(-c2nc3ccc(N)cc3s2)c1 | 61*
Cc1cc(NC(=O)CCCS(=O)(=O)c2nc(-c3cccs3)cc(C(F)(F)F)n2)no1 | 48*
Cc1cc(NC(=O)c2cc(-c3ccccn3)nc3ccccc23)no1 | 7
CN(C)S(=O)(=O)c1ccc(NC(=O)c2ccccn2)cc1 | -74
C=CCn1c(C)cc(C(=O)CSc2nnc(NCc3ccccc3)s2)c1C | -59
CNC(=O)Nc1ccccc1NC(=O)NC | 13
O=C(Nc1ccccc1NC(=O)NC1CCCCC1)NC1CCCCC1 | 84*
O=C(CNC(=O)c1ccccc1C(=O)O)c1ccccc1 | -56
SMILES | SF-1 inh
Cc1noc(C)c1CSc1nc2ccccc2s1 | -19
CC(=O)Cc1nsc(Nc2ccc3c(c2)OCCO3)n1 | -67
COC(=O)C(C)n1cnc2c(cnn2-c2ccc(Cl)cc2)c1=O (configuration not stated) | -53
CCNC(=O)NC(=O)COC(=O)c1ccccc1SCC(=O)NC(=O)NCC | -69
COc1cc2ccccc2cc1C(=O)Nc1cccnc1 | -50
Cc1ccc(-c2csc(N3CCC(NS(=O)(=O)c4ccc5c(c4)OCCO5)CC3)n2)cc1 | 53*
O=C(Nc1nc(-c2ccccn2)cs1)c1ccc(S(=O)(=O)N2CCCCC2)cc1 | 64*
Cc1cc(C)c2cc(C(c3nnnn3CC3CCCO3)N3CCN4CCCC4C3)c(=O)[nH]c2c1 (configuration not stated) | -1
Cn1c(SCc2ccc(F)cc2)nnc1-c1cccs1 | -51
COc1ccc2[nH]c(=O)c(CN(C(=O)C3CCCO3)c3cccc(C)c3)cc2c1 (configuration not stated) | 5
CCCOCCOC(=O)c1[nH]c2c(c1C)C(=O)CC(c1cc(OC)ccc1OC)C2 (configuration not stated) | 31
CC1CN(c2oc(Cc3cccc4ccccc34)nc2C#N)CC(C)O1 (configuration not stated) | 14
CCC1(CC)C(=O)N=C2c3ccccc3C(=O)N21 | 7
CCC(C)(C(=O)NC1CCCC1)N(C(=O)c1cnccn1)c1c(C)n(C)n(-c2ccccc2)c1=O (configuration not stated) | -11
CC(=O)C1=C(C)OC(N)=C(C#N)C1c1ccco1 (configuration not stated) | -3
O=C(Nc1ccc2sccc2c1)c1ccc(Cl)s1 | -60
CCc1ccc(N2CCCn3c2nc2c3c(=O)n(CCN3CCOCC3)c(=O)n2C)cc1 | -18
Cc1ccc(NC(=O)Cc2nn(C)c(=O)c3ccccc23)cc1F | 80*
Clc1cc(Cl)c2nc(N3CCOCC3)sc2c1 | -58
Cn1c(-c2ccc3c(c2)OCO3)cnc1NCc1ccccc1 | -68
COc1cccc(NC(=O)C2CCCN(S(=O)(=O)c3cccc4cccnc34)C2)c1 (configuration not stated) | 4
CN1Cc2cc(C(=O)c3cc(Cl)cc(CSc4ncccn4)c3O)cnc2NC1=O | 50*
O=C1c2ccccc2C(=O)N1CCCn1nnc(-c2ccc(N3CCOCC3)cc2)n1 | -3
COc1ccc(CCCc2nnc(SCC(=O)Nc3nccs3)n2C)cc1C | -1
O=C(NCCN1CCCC1)c1ccc2c(=O)n(CCc3ccccc3)c(=O)[nH]c2c1 | 3
SMILES | SF-1 inh
COC(=O)Nc1ccc(S(=O)(=O)N2c3ccccc3CCC2C)cc1 (configuration not stated) | -5
O=C(NCC1CCCO1)c1ccc2nc(N3CCCCC3)sc2c1 (configuration not stated) | -54
CCn1cc(Br)c(C(=O)Nc2cccc(SC)c2)n1 | -50
CCOC(=O)NCCc1ccc(OC)cc1 | 5
Cc1c(Cl)cccc1NC(=O)NC1CCCCC1 | -29
CSC1=C(C#N)C(C)C2=C(CC(C)(C)CC2=O)N1 (configuration not stated) | -3
CCN(CC)Cc1c[nH]c2c(C(=O)OC)cccc12 | -9
COc1ccc(CCNc2nnc(Sc3nnnn3-c3ccccc3)s2)cc1OC | 68*
COC(=O)c1ccc2c(=O)n(CCN3CCOCC3)c(SCC(=O)NC3CCCCC3)nc2c1 | -8
CN(C)c1ccc2c(c1)OC(N)=C(C#N)C2c1cccc(F)c1 (configuration not stated) | 56*
